Results filed as inconclusive are left out. A call without a number means that no potency is given here. A number with no mark means an inactive call. Activity calls are given as the source filed them. Calls come from the whole dose curve; as a rule, active = well fitted inhibition curve with a large enough effect; inconclusive = small, poorly fitted or top-dose-only effect; inactive = flat fitted curve, though single readings scatter.
What was measured:
[1] = test system: CRL-7250; assay: Cytotoxic Profiling of Annotated Libraries Using Quantitative High-Throughput Screening (AID 1296008); conditions: Five cell lines viability, CellTiter-Glo ATP luminescence, 48-72 h; max response: stronger effect = lower value
Procedure, shortened: (§1)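 Compounds were pin-transferred onto cells and incubated 48 or 72 hr at 37 degree Celsius, 95% humidity. CellTiter-Glo was added, plates sat 10 min at room temperature, then ATP-coupled luminescence was imaged as the viability read-out.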

[2] = test system: HEK293; assay: as above; conditions: Five cell lines viability, CellTiter-Glo ATP luminescence, 48-72 h; max response: stronger effect = lower value
Procedure, shortened: as §1

[3] = test system: HaCat; assay: as above; conditions: Five cell lines viability, CellTiter-Glo ATP luminescence, 48-72 h; max response: stronger effect = lower value
Procedure, shortened: as §1

[4] = test system: NIH3T3; assay: as above; conditions: Five cell lines viability, CellTiter-Glo ATP luminescence, 48-72 h; max response: stronger effect = lower value
Procedure, shortened: as §1

[5] = test system: HEK293T; assay: qHTS assay to identify novel small-molecules to repurpose for Merkel cell carcinoma treatment (AID 1296009); conditions: MCC and control cell lines, CellTiter-Glo viability, 72 h; at 44.8 µM (top of the series) unless noted
Procedure, shortened: (§2)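 qHTS format: cells treated with library compounds in DMSO across 8 (NPC) or 11 (MIPE) concentrations. Readout after 72 hr at 37 degree celsius was CellTiter-Glo luminescence.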

[6] = test system: MCC-26; assay: as above; conditions: MCC and control cell lines, CellTiter-Glo viability, 72 h; series mostly up to 46 µM
Procedure, shortened: as §2

[7] = test system: MKL-1; assay: as above; conditions: MCC and control cell lines, CellTiter-Glo viability, 72 h; series mostly up to 46 µM
Procedure, shortened: as §2

[8] = test system: MKL-2; assay: as above; conditions: MCC and control cell lines, CellTiter-Glo viability, 72 h; series mostly up to 46 µM
Procedure, shortened: as §2

[9] = test system: MCC-13; assay: as above; conditions: MCC and control cell lines, CellTiter-Glo viability, 72 h; series mostly up to 46 µM
Procedure, shortened: as §2

[10] = test system: HACAT; assay: as above; conditions: MCC and control cell lines, CellTiter-Glo viability, 72 h; at 44.8 µM (top of the series) unless noted
Procedure, shortened: as §2
Note: nearly all actives have a fitted effect of over 60% in size.
Potency is the fitted concentration of half-maximal effect.

Nc1nc(=O)n([C@@H]2O[C@H](CO)[C@@H](O)[C@@H]2F)cc1I
max response [1]: -26.4% | outcome [2]: inactive | max response [3]: 3.07% | max response [4]: -21.4% | outcome [5]: inactive | Potency [6]: inactive | Potency [7]: inactive | Potency [8]: inactive

O=C(O)Cn1c(=O)n(Cc2ccc(Br)cc2F)c(=O)c2ccc(Cl)cc21
outcome [1]: inactive | outcome [2]: inactive | max response [3]: 0.662% | outcome [4]: inactive | outcome [5]: inactive | Potency [9]: inactive | Potency [6]: inactive | Potency [7]: inactive | Potency [8]: inactive

CCc1cccc2c(CCO)c[nH]c12
max response [1]: -8.62% | max response [2]: -6.21% | max response [3]: 2.18% | max response [4]: 1.36% | Potency [9]: inactive | Potency [6]: inactive | Potency [7]: inactive | Potency [8]: inactive

O=C(O)Cn1cnnn1
max response [1]: -0.376% | outcome [2]: inactive | max response [3]: 1.64% | max response [4]: -2.11% | outcome [5]: inactive | Potency [9]: inactive | Potency [6]: inactive | Potency [7]: inactive | Potency [8]: inactive

CCOC(=O)O[C@]1(C(=O)OCCl)CC[C@H]2[C@@H]3CCC4=CC(=O)C=C[C@]4(C)[C@H]3[C@@H](O)C[C@@]21C
outcome [1]: inactive | outcome [2]: inactive | max response [3]: -4.73% | outcome [4]: inactive | outcome [5]: inactive | Potency [9]: inactive | Potency [6]: inactive | Potency [7]: inactive | Potency [8]: inactive

O=c1[nH]c(=O)n([C@H]2O[C@H](CO)[C@@H](O)[C@@H]2O)cc1/C=C\Br
max response [1]: -8.24% | outcome [2]: inactive | max response [3]: 4.03% | max response [4]: -0.191% | outcome [5]: inactive | Potency [9]: inactive | Potency [6]: inactive | Potency [7]: inactive | Potency [8]: inactive

c1ccc2c(c1)CCc1ccccc1N2
outcome [1]: inactive | outcome [2]: inactive | max response [3]: -8.39% | outcome [4]: inactive | outcome [5]: inactive | Potency [9]: inactive | Potency [6]: inactive | Potency [7]: inactive | Potency [8]: inactive

CCOC(=O)C(=O)CCc1ccccc1
max response [1]: -13.2% | max response [2]: 4.19% | outcome [3]: inactive | max response [4]: -3.41% | outcome [10]: inactive | Potency [6]: inactive | Potency [7]: inactive | Potency [8]: inactive

CCOc1c(N2CCOCC2)cnn(C)c1=O
max response [1]: -1.71% | outcome [2]: inactive | max response [3]: -2.94% | max response [4]: -0.145% | outcome [5]: inactive | Potency [9]: inactive | Potency [6]: inactive | Potency [7]: inactive | Potency [8]: inactive

Cc1cc2nc3ccc(=[N+](C)C)cc-3sc2cc1N
Potency [1]: 9.44 µM (active) | Potency [2]: 0.422 µM (active) | Potency [3]: 6.68 µM (active) | Potency [4]: 10.6 µM (active) | Potency [9]: 2.99 µM (active) | Potency [6]: 11.9 µM (active) | Potency [7]: 0.596 µM (active) | Potency [8]: 0.531 µM (active)

CN(C)CCCOC1(Cc2ccccc2)CCCCCC1
outcome [1]: inactive | outcome [2]: inactive | max response [3]: -13.3% | max response [4]: 0.545% | outcome [5]: inactive | Potency [9]: inactive | Potency [6]: inactive | Potency [7]: inactive | Potency [8]: inactive

NC(=O)NC1N=C([O][Al])NC1=O (configuration not stated)
outcome [1]: inactive | outcome [2]: inactive | max response [3]: 3.4% | max response [4]: 1.11% | outcome [5]: inactive | Potency [9]: inactive | Potency [6]: inactive | Potency [7]: inactive | Potency [8]: inactive

Cc1sccc1Br
max response [1]: -9.55% | max response [2]: -4.49% | max response [3]: 1.43% | max response [4]: -2.8% | Potency [9]: inactive | Potency [6]: inactive | Potency [7]: inactive | Potency [8]: inactive

CC(C)C(=O)OCc1cccc(OC(=O)[C@@H]2N3C(=O)[C@@H](NC(=O)Cc4ccccc4)[C@H]3SC2(C)C)c1
outcome [1]: inactive | outcome [2]: inactive | max response [3]: -11.1% | max response [4]: 4.46% | outcome [5]: inactive | Potency [9]: inactive | Potency [6]: inactive | Potency [7]: inactive | Potency [8]: inactive

CC(=O)N1CCN(c2ccc(O)cc2)CC1
max response [1]: -1.56% | max response [2]: -2.95% | outcome [3]: inactive | outcome [4]: inactive | outcome [10]: inactive | Potency [9]: inactive | Potency [7]: 8.41 µM (active) | Potency [8]: 7.5 µM (active)

COc1cc(/C=C/C(N)=O)cc(OC)c1OC
outcome [1]: inactive | outcome [2]: inactive | max response [3]: 2.61% | outcome [4]: inactive | outcome [5]: inactive | Potency [9]: inactive | Potency [6]: inactive | Potency [7]: inactive | Potency [8]: inactive

O=C1CCCc2c(O)cccc21
max response [1]: -3.71% | max response [2]: -4.98% | outcome [3]: inactive | max response [4]: -15.1% | outcome [10]: inactive | Potency [9]: inactive | Potency [6]: inactive | Potency [7]: inactive | Potency [8]: inactive

Source: PubChem BioAssay (NCATS)
